# Screens as filed in PubChem BioAssay.
# An excerpt weighted towards active compounds, which were near 12% of everything screened.
# Sm TGR inh – inhibitors of Schistosoma mansoni thioredoxin glutathione reductase; Q962Y6; purified TGR, DTNB reduction, TNB absorbance 405 nm; Potency, µM (titrated, usually from 114 µM), for the others: at the top dose activity change, negative = inhibition, usual class: inhibitors; 360,000 compounds, 3% hits; AID 485364; also: % is scaled to controls: 0 for no effect and ±100 for the full control effect; nearly all actives have a fitted effect of over 60% in size
#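 TGR 20 nM + NADPH 100 uM (dispensed conc.), cpd preinc 15 min RT; start with NADPH (500 uM addition) then DTNB (15 mM addition). Kinetic TNB absorbance, 405 nm filter. Four-parameter Hill fit across titration.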
# Pf growth 48h – P. falciparum growth inhibition at 48 hours (one generation) | P. falciparum luciferase growth in erythrocytes, 48 h | Potency, µM (top dose mostly 28.7 µM), inactives show at the highest dose activity change, negative = inhibition, actives largely listed as inhibitors | 310,000 compounds, 5.9% hits | AID 504832; also: % is scaled to controls: 0 for no effect and ±100 for the full control effect
#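 In quantitative HTS format, infected erythrocytes bearing luciferase-reporter parasites were treated for a single generation at 37 C. Luminescence after adding detection reagent served as the growth measure.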
# AmpC inh detg – AmpC beta-lactamase inhibition with detergent present; Potency, µM (series often up to 114 µM), inactives show top-dose activity change, negative = inhibition, hits mostly inhibitors; P00811; 370,000 compounds, 0.041% hits; AmpC hydrolysis of nitrocefin, absorbance 480 nm, 0.01% Triton;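 also: 0% = no-compound wells and -100% = no-enzyme wells; nearly all actives have a fitted effect of over 25% in size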
# Target sequence (P00811 whole entry, looked up): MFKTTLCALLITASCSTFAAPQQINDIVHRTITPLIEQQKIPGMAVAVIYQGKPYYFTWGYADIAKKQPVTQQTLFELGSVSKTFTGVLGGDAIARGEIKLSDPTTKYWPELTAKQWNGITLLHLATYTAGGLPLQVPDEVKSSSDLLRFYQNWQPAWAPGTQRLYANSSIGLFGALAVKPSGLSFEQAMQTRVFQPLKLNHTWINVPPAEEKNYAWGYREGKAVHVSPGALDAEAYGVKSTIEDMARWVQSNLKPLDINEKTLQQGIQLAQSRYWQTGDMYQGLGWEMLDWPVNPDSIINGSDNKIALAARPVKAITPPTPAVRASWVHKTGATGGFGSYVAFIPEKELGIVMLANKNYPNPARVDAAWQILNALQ
#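 20 mM phosphate pH 7.0 + 0.01% (detergent screen) or 0.0001% Triton X-100; 5.3 nM AmpC reagent; cpd preinc 15 min RT; nitrocefin (800 uM stock) to start; A480 q20 s × 4 min; Activity was normalised to no-enzyme and no-compound control wells.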
# SARS PLpro yeast – inhibitors of SARS-CoV papain-like protease in yeast | S. cerevisiae expressing SARS-CoV PLpro, growth rescue | Potency, µM (top dose mostly 32.9 µM), for the others: at the highest dose activity, positive = growth rescue, hits mostly activators | 330,000 compounds, 0.19% hits | AID 485353; calls by dose curve; also: 0% is about no effect; nearly all actives have a fitted effect of over 55% in size
# Pf growth 96h – P. falciparum growth inhibition at 96 hour, primary screen for plastid delayed-death inhibitors. P. falciparum luciferase reporter growth, 96 h. Potency, µM (top dose mostly 28.7 µM), inactives show at the highest dose activity change, negative = inhibition, hits mostly inhibitors. 320,000 compounds, 6.9% hits; also: % is scaled to controls: 0 for no effect and ±100 for the full control effect
#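 96 h incubation, 37 C, 5% CO2, of luciferase-reporter P. falciparum-infected RBCs (2% hematocrit, 0.05% parasitemia final) with test compounds; endpoint luminescence.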
# AmpC no deterg – inhibitors of E. coli AmpC beta-lactamase without detergent; AID 485341; 330,000 compounds, 0.52% hits; P00811; AmpC nitrocefin hydrolysis, absorbance 480 nm, 0.0001% Triton; Potency, µM (doses to about 57.1 µM), for the others: top-dose activity change, negative = inhibition, hits mostly inhibitors;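 also: plate controls were no compound for no effect and no enzyme for full effect; nearly all actives have a fitted effect of over 20% in size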
#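 20 mM phosphate pH 7.0 + 0.01% (detergent screen) or 0.0001% Triton X-100; 5.3 nM AmpC reagent; cpd preinc 15 min RT; nitrocefin (800 uM stock) to start; A480 q20 s × 4 min; Activity was normalised to no-enzyme and no-compound control wells.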
# * = called active by the depositor; ? = inconclusive; . = no result given; ! = not active in a repeat; [ ] = dose if it differs, or a comment. Unless noted, calls follow the shape of the dose curve; as a rule, active = well fitted curve in the direction sought with a large enough effect; inconclusive = small, poorly fitted or top-dose-only effect, or another doubt; inactive = no such curve, though single readings can be large; an effect the other way counts as inactive or inconclusive. Potency is read from the fitted curve at half-maximal effect.
SMILES,Sm TGR inh,Pf growth 48h,AmpC inh detg,SARS PLpro yeast,Pf growth 96h,AmpC no deterg
COc1ccc(C(CC(=O)N2CCCC2)c2c(OC)cc(OC)c3c(-c4ccccc4)cc(=O)oc23)cc1 (configuration not stated),-29%,9.3µM*,4%,-2%,?,142%
Cc1ccc(/C=C/C(=O)N2CCN(S(=O)(=O)c3cccs3)CC2)o1,8.9µM*,65%,0%,2%,?,3%
COc1ccc(C(=O)C2CCCN(Cc3cnc(C)s3)C2)cc1OC (configuration not stated),14%,4%,4%,-1%,15µM*,-4%
Cc1ccc(N2C(=O)Nc3ccccc3C2(O)C(=O)N2CCN(c3ccccn3)CC2)cc1C (configuration not stated),-1%,?,3%,-4%,?,-12%
CCOc1ccc(NC2c3ccccc3C(=O)N2c2ccc(Cl)cn2)cc1 (configuration not stated),-8%,32%,-6%,14%,-63%,-15%
CCC(C(=O)NCc1ccc(OC)c(OC)c1)n1nc(C)c2c(C)n(-c3ccc(C)cc3)nc2c1=O (configuration not stated),-3%,.,11%,.,.,.
CC1=CC(C)(C)N=C(Nc2ccc(C)cc2)S1,-24%[11.4 µM],.,-9%,5%,10µM*,-38%
CCN(CC(O)Cn1c2ccccc2c2ccccc21)S(=O)(=O)c1ccc(F)cc1 (configuration not stated),2%,.,?,-32%,13µM*,-1%
CSCCC(NC(=O)c1ccc(Cl)cc1Cl)C(=O)N(C)Cc1nc2ccccc2c(=O)[nH]1 (configuration not stated),-3%,-18%,?,0%,11%,-1%
COC(=O)C1=C(c2ccc(Cl)c(C(F)(F)F)c2)C[C@@H]2CC[C@H]1N2C(=O)NCCOc1ccccc1Cl,-12%,9.3µM*,0%,-4%,6.6µM*,57%
CC(C)N(CCO)Cc1nc(C(c2ccccc2)c2ccccc2)no1,39%,?,9%,-1%,9.3µM*,191%
O=C(c1cc2cc(Cl)cc(Cl)c2oc1=O)N1CCOCC1,0%,15%,?,-2%,8.3µM*,-11%
COc1cc2c(cc1NC(=O)C(C)Sc1cccc[n+]1[O-])oc1ccccc12 (configuration not stated),-11%,202%,-3%,-19%,173%,295%
CN1C(=O)/C(=C/C=C2/CCCN2C)N(C)C1=S,-27%,38%,-3%,-1%,1.5µM*,-1%
CC(Sc1ccccc1)C(=O)NNC(=O)c1ccncc1 (configuration not stated),-1%,0%,0%,-4%,25%,-14%
Oc1ccc(Cl)cc1-c1cc(C(F)(F)C(F)F)nc(-c2ccccc2)n1,-1%,1.3µM*,-1%,12%,.,-16%
O=C(Nc1ccc(C(=O)OC2CCCCC2)cc1)c1ccncc1,0%,13%,-8%,-10%,5.2µM*,84%
Cc1ccccc1CNC(=O)c1sc2ncnc(N(C)C3CCCCC3)c2c1C,6%,.,6%,.,.,.
O=C(CCc1ccccc1)N/N=C/c1cccc([N+](=O)[O-])c1,5%,-21%,4%,-1%,?,-20%
Cc1cccc(-c2nc(CS(=O)CC(=O)NCc3cccs3)c(C)o2)c1 (configuration not stated),-23%,.,-13%,3%,?,26%
COc1ccc(C(c2nnnn2Cc2ccccc2)N2CCN(c3ccccc3)CC2)cc1 (configuration not stated),0%,?,-4%,-8%,13µM*,-17%
Fc1ccc(CSc2ccc3nnc(-c4cccs4)n3n2)cc1,-4%,11%,-7%,3%,?,-20%
O=C(CCNc1ccc(Cl)c(C(F)(F)F)c1)c1ccco1,?,14%,-13%,-8%,-11%,-11%
COc1ccc(-c2cc(C(=O)N/N=C/c3ccc(OC)c(COCC(F)(F)C(F)F)c3)c3ccccc3n2)c(OC)c1,1%,1.5µM*,?,-3%,6.6µM*,0%
CC(C)[C@H]1C(=O)N2CCC[C@H]2[C@]2(O)O[C@](NC(=O)[C@@H]3C=C4c5cccc6[nH]cc(c56)C[C@H]4N(C)C3)(C(C)C)C(=O)N12,7.9µM*,5.9µM*,-13%,-2%,7.4µM*,116%
SMILES,Sm TGR inh,Pf growth 48h,AmpC inh detg,SARS PLpro yeast,Pf growth 96h,AmpC no deterg
COc1ccccc1NC(=O)NCc1ccc(C)n1C,40µM*,?,-9%,2%,-5%,11%
Oc1ccc(C2C[C@H]3CC[C@@H]2C3)cc1O (some centres not stated),1µM*,-11%,0%,-3%,-6%,-54%
O=C(CSc1nnnn1-c1ccccc1)N1CCNC1=O,1%,12%,1%,5%,?,-13%
OC(c1ccccc1)(c1ccccc1)C1CN2CCC1CC2 (configuration not stated),0%,?,6%,8%,12µM*!,-14%
CCOC1OC(=O)C(Cl)=C1Nc1ccc(C)cc1 (configuration not stated),-2%,22%,-8%,-1%,5%,-19%
O=C(c1ccc([N+](=O)[O-])o1)N1CCc2ccccc2C1,0%,?,-2%,-20%,5.2µM*,-7%
COc1ccccc1-c1csc(NC(=O)c2cc(-c3cccs3)nc3ccccc23)n1,2%,?,-6%,-5%,7.4µM*,-21%
